About 83,000 compounds went through this panel and 20% of them were active in at least one assay; those are over-represented in the sample as a whole.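 48-hour exposure, single concentration, 96-well plates; percent growth endpoint where 0 means no net growth. Active: below 10.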 A number with no mark means an inactive call. Active and inactive are the calls of the source.
These molecules were tested on SW-620 colon (assay: NCI-60 one-dose screen, 48 h (100 = growth as untreated, 0 = no growth, -100 = all killed)). Details: 10 µM.

SMILES	growth [%]
Cc1ccc(C)n1-c1ccsc1C(=O)NNC(=O)CCl	108
C/C(=C\c1cc(Cl)ccc1OCC(=O)O)[N+](=O)[O-]	114
COc1cc2nn(-c3ccccc3N)nc2cc1OC	105
CCS(=O)(=O)CCCl	102
CC(=O)C1CCCCC1	100
COc1ccc(NC(=O)CCl)cc1	98.3
CC1CCCCN1C(=S)Nc1ccc(S(=O)(=O)N2CCCCC2)cc1 (stereo not drawn)	93.2
CN(C)c1nc2c([nH]1)c(=O)n(C)c(=O)n2C	102
O=C1NC(=O)C2C(=O)NC(=O)C1C21CCc2ccccc21 (stereo not drawn)	101
c1csc(-c2cc(-c3cc(-c4cccs4)[nH]n3)n[nH]2)c1	104
CC(=O)CC(=O)N(C)C	101
CS(=O)CC1=NC(=N)N=C1CS(C)=O (stereo not drawn)	108
COc1cc(OC)c2ccc(=O)oc2c1	101
Cc1ccc(/C=C2\SC(=S)N(c3ccc(F)cc3)C2=O)o1	93.3
N/N=C(/Cc1ccccc1)NNC(N)=S	111
COc1cc2c(cc1OC)[C@H](C(=O)O)[C@@H](c1ccc(OC(C)C)c(OC)c1)N(C)C2=O	109
O=c1cc(-c2ccccc2)nc2cc(-c3ccco3)[nH]n12	81.7
CC(C)NC(=O)OCc1c(COC(=O)NC(C)C)c(-c2ccc(Cl)c(Cl)c2)n2c1SCC2	44.8
CCOC(=O)c1cc(/C=C/c2cccc(Cl)c2)on1	84.2
C/C(=C\c1ccc([N+](=O)[O-])cc1)C(=O)O	102

SMILES	growth [%]
Cc1cc2nc(CC(=O)c3ccccc3)c(=O)[nH]c2cc1C	94.3
CCNCCCCNCCCCNCCCCNCCCCNCC	68.3
CC(C)(O)C#CC#CC(C)(C)O	104
COc1cc(-c2ccc(NC(=O)NC3CC3)c(OC)c2)ccc1NC(=O)NC1CC1	66.8
COc1nc(N)nc2c1ncn2C1OC(CO)CC1O (stereo not drawn)	108
COC(=O)c1cc(-c2ccc(Cl)c(Cl)c2)[nH]c(=O)c1C#N	99.1
c1ccc2c(c1)Sc1ccccc1S2	104
C=CCNc1nnc(C)s1	107
CCCCNC(=O)C(=O)NCCCC	104
COc1ccc2c(c1)CCc1c-2n[nH]c1-c1[nH]nc2c1CCc1cc(OC)ccc1-2	45
CC(=O)Cc1cc(-c2cc(CC(C)=O)[nH]n2)n[nH]1	98.5
C1CNC(C2=NCCN2)=N1	100
COC(=O)c1[nH]c(=O)c(C#N)c(C(=O)OC)c1C(=O)c1ccccc1	102
CC1=CC(=O)c2ccccc2C1=O	106
COC(=O)C(C)Oc1ccc(OC#N)cc1 (stereo not drawn)	95.6
CCOC(=O)C(=O)C=P(c1ccccc1)(c1ccccc1)c1ccccc1	114
CNC(=S)NC(C)(C)C	103
O=C(Cc1ccc(OCc2ccccc2)cc1)NCc1ccc2c(c1)OCO2	28.1
O=C(Nc1cccc(NC(=O)Nc2cc(C(F)(F)F)ccc2Cl)c1)Nc1cc(C(F)(F)F)ccc1Cl	13.5

Each molecule was assayed on MCF7 breast in the same assay as above. Details: 10 µM unless noted.

SMILES	growth
Cc1ccc(C)n1-c1ccsc1C(=O)NNC(=O)CCl	78.4%
C/C(=C\c1cc(Cl)ccc1OCC(=O)O)[N+](=O)[O-]	90.4%
COc1cc2nn(-c3ccccc3N)nc2cc1OC	90.7%
CCS(=O)(=O)CCCl	76.8%
CC(=O)C1CCCCC1	97.9%
COc1ccc(NC(=O)CCl)cc1	64.4%
CC1CCCCN1C(=S)Nc1ccc(S(=O)(=O)N2CCCCC2)cc1 (stereo not drawn)	102%
CN(C)c1nc2c([nH]1)c(=O)n(C)c(=O)n2C	106%
O=C1NC(=O)C2C(=O)NC(=O)C1C21CCc2ccccc21 (stereo not drawn)	93.1%
c1csc(-c2cc(-c3cc(-c4cccs4)[nH]n3)n[nH]2)c1	75.5%
CC(=O)CC(=O)N(C)C	94.8%
CS(=O)CC1=NC(=N)N=C1CS(C)=O (stereo not drawn)	95%
COc1cc(OC)c2ccc(=O)oc2c1	100%
Cc1ccc(/C=C2\SC(=S)N(c3ccc(F)cc3)C2=O)o1	71.1%
N/N=C(/Cc1ccccc1)NNC(N)=S	89.2%
COc1cc2c(cc1OC)[C@H](C(=O)O)[C@@H](c1ccc(OC(C)C)c(OC)c1)N(C)C2=O	108%
O=c1cc(-c2ccccc2)nc2cc(-c3ccco3)[nH]n12	28%
CC(C)NC(=O)OCc1c(COC(=O)NC(C)C)c(-c2ccc(Cl)c(Cl)c2)n2c1SCC2	32.2%
CCOC(=O)c1cc(/C=C/c2cccc(Cl)c2)on1	13.9%
C/C(=C\c1ccc([N+](=O)[O-])cc1)C(=O)O	95.7%

SMILES	growth
Cc1cc2nc(CC(=O)c3ccccc3)c(=O)[nH]c2cc1C	78.1%
CCNCCCCNCCCCNCCCCNCCCCNCC	101%
CC(C)(O)C#CC#CC(C)(C)O	101%
COc1cc(-c2ccc(NC(=O)NC3CC3)c(OC)c2)ccc1NC(=O)NC1CC1	72.4%
COc1nc(N)nc2c1ncn2C1OC(CO)CC1O (stereo not drawn)	100%
COC(=O)c1cc(-c2ccc(Cl)c(Cl)c2)[nH]c(=O)c1C#N	89.1%
c1ccc2c(c1)Sc1ccccc1S2	95.7%
C=CCNc1nnc(C)s1	102%
CCCCNC(=O)C(=O)NCCCC	94.1%
COc1ccc2c(c1)CCc1c-2n[nH]c1-c1[nH]nc2c1CCc1cc(OC)ccc1-2	12.6%
CC(=O)Cc1cc(-c2cc(CC(C)=O)[nH]n2)n[nH]1	93.2%
C1CNC(C2=NCCN2)=N1	98.7%
COC(=O)c1[nH]c(=O)c(C#N)c(C(=O)OC)c1C(=O)c1ccccc1	68.9%
CC1=CC(=O)c2ccccc2C1=O	100%
COC(=O)C(C)Oc1ccc(OC#N)cc1 (stereo not drawn)	98%
CCOC(=O)C(=O)C=P(c1ccccc1)(c1ccccc1)c1ccccc1	97.5%
CNC(=S)NC(C)(C)C	97.4%
O=C(Cc1ccc(OCc2ccccc2)cc1)NCc1ccc2c(c1)OCO2	44.5%
O=C(Nc1cccc(NC(=O)Nc2cc(C(F)(F)F)ccc2Cl)c1)Nc1cc(C(F)(F)F)ccc1Cl	6.53% (active)

— PubChem BioAssay (NCI)
